Columns and labels:
Assay in all cases: PBM; 200 nM protein, PBS
Details in all cases: dsDNA, one strand shown
HESX1 [1] = target: HESX1 (Homo sapiens, UniProt Q9UBX0 95-180, R165K)
HESX1 [2] = target: HESX1 (Homo sapiens, UniProt Q9UBX0 95-180)
HESX1 [3] = target: HESX1 (Homo sapiens, UniProt Q9UBX0 95-180, R109Q)
HESX1 [4] = target: HESX1 (Homo sapiens, UniProt Q9UBX0 95-180, P111T)
HESX1 [5] = target: HESX1 (Homo sapiens, UniProt Q9UBX0 95-180, F115L)
HESX1 (Homo sapiens, UniProt Q9UBX0 95-180, F115L), sequence (Q9UBX0 95-180 F115L): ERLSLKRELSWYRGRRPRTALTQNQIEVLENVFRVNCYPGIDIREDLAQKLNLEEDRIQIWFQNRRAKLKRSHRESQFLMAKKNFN

HESX1 (Homo sapiens, UniProt Q9UBX0 95-180, R109Q), sequence (Q9UBX0 95-180 R109Q): as the sequence (Q9UBX0 95-180 F115L) above, with R15Q, L21F counted along it
HESX1 (Homo sapiens, UniProt Q9UBX0 95-180, R165K), sequence (Q9UBX0 95-180 R165K): as the sequence (Q9UBX0 95-180 F115L) above, with L21F, R71K counted along it
HESX1 (Homo sapiens, UniProt Q9UBX0 95-180, P111T), sequence (Q9UBX0 95-180 P111T): as the sequence (Q9UBX0 95-180 F115L) above, with P17T, L21F counted along it
HESX1 (Homo sapiens, UniProt Q9UBX0 95-180), sequence (Q9UBX0 95-180): as the sequence (Q9UBX0 95-180 F115L) above, with L21F counted along it

| Sequence | binding signal (HESX1 [1]) | binding signal (HESX1 [2]) | binding signal (HESX1 [3]) | binding signal (HESX1 [4]) | binding signal (HESX1 [5]) |
| --- | --- | --- | --- | --- | --- |
| CTAGGCCC | 6.43 upbm affinity estimate (log intensity, higher = more binding, comparable within an allelic series) | 6.46 upbm affinity estimate (log intensity, higher = more binding, comparable within an allelic series) | 6.51 upbm affinity estimate (log intensity, higher = more binding, comparable within an allelic series) | 6.58 upbm affinity estimate (log intensity, higher = more binding, comparable within an allelic series) | 6.46 upbm affinity estimate (log intensity, higher = more binding, comparable within an allelic series) |
| ACTCAATA | 7.78 upbm affinity estimate (log intensity, higher = more binding, comparable within an allelic series) | 7.87 upbm affinity estimate (log intensity, higher = more binding, comparable within an allelic series) | 7.28 upbm affinity estimate (log intensity, higher = more binding, comparable within an allelic series) | 7.59 upbm affinity estimate (log intensity, higher = more binding, comparable within an allelic series) | 7.33 upbm affinity estimate (log intensity, higher = more binding, comparable within an allelic series) |
| AGTTCAGC | 6.57 upbm affinity estimate (log intensity, higher = more binding, comparable within an allelic series) | 6.45 upbm affinity estimate (log intensity, higher = more binding, comparable within an allelic series) | 6.48 upbm affinity estimate (log intensity, higher = more binding, comparable within an allelic series) | 6.48 upbm affinity estimate (log intensity, higher = more binding, comparable within an allelic series) | 6.59 upbm affinity estimate (log intensity, higher = more binding, comparable within an allelic series) |
| CGTGCCAC | 6.27 upbm affinity estimate (log intensity, higher = more binding, comparable within an allelic series) | 6.24 upbm affinity estimate (log intensity, higher = more binding, comparable within an allelic series) | 6.45 upbm affinity estimate (log intensity, higher = more binding, comparable within an allelic series) | 6.56 upbm affinity estimate (log intensity, higher = more binding, comparable within an allelic series) | 6.43 upbm affinity estimate (log intensity, higher = more binding, comparable within an allelic series) |
| CCCGGAGG | 6.31 upbm affinity estimate (log intensity, higher = more binding, comparable within an allelic series) | 6.31 upbm affinity estimate (log intensity, higher = more binding, comparable within an allelic series) | 6.41 upbm affinity estimate (log intensity, higher = more binding, comparable within an allelic series) | 6.39 upbm affinity estimate (log intensity, higher = more binding, comparable within an allelic series) | 6.42 upbm affinity estimate (log intensity, higher = more binding, comparable within an allelic series) |
| AGCACGCT | 6.37 upbm affinity estimate (log intensity, higher = more binding, comparable within an allelic series) | 6.39 upbm affinity estimate (log intensity, higher = more binding, comparable within an allelic series) | 6.5 upbm affinity estimate (log intensity, higher = more binding, comparable within an allelic series) | 6.4 upbm affinity estimate (log intensity, higher = more binding, comparable within an allelic series) | 6.46 upbm affinity estimate (log intensity, higher = more binding, comparable within an allelic series) |
| AGGACCCC | 6.46 upbm affinity estimate (log intensity, higher = more binding, comparable within an allelic series) | 6.46 upbm affinity estimate (log intensity, higher = more binding, comparable within an allelic series) | 6.63 upbm affinity estimate (log intensity, higher = more binding, comparable within an allelic series) | 6.47 upbm affinity estimate (log intensity, higher = more binding, comparable within an allelic series) | 6.62 upbm affinity estimate (log intensity, higher = more binding, comparable within an allelic series) |
| AGGCAGCG | 6.62 upbm affinity estimate (log intensity, higher = more binding, comparable within an allelic series) | 6.5 upbm affinity estimate (log intensity, higher = more binding, comparable within an allelic series) | 6.59 upbm affinity estimate (log intensity, higher = more binding, comparable within an allelic series) | 6.59 upbm affinity estimate (log intensity, higher = more binding, comparable within an allelic series) | 6.39 upbm affinity estimate (log intensity, higher = more binding, comparable within an allelic series) |
| CCGGTCAG | 6.41 upbm affinity estimate (log intensity, higher = more binding, comparable within an allelic series) | 6.5 upbm affinity estimate (log intensity, higher = more binding, comparable within an allelic series) | 6.57 upbm affinity estimate (log intensity, higher = more binding, comparable within an allelic series) | 6.6 upbm affinity estimate (log intensity, higher = more binding, comparable within an allelic series) | 6.53 upbm affinity estimate (log intensity, higher = more binding, comparable within an allelic series) |
| CCGAAAGC | 6.49 upbm affinity estimate (log intensity, higher = more binding, comparable within an allelic series) | 6.52 upbm affinity estimate (log intensity, higher = more binding, comparable within an allelic series) | 6.56 upbm affinity estimate (log intensity, higher = more binding, comparable within an allelic series) | 6.47 upbm affinity estimate (log intensity, higher = more binding, comparable within an allelic series) | 6.52 upbm affinity estimate (log intensity, higher = more binding, comparable within an allelic series) |
| AGCGTTCG | 6.54 upbm affinity estimate (log intensity, higher = more binding, comparable within an allelic series) | 6.5 upbm affinity estimate (log intensity, higher = more binding, comparable within an allelic series) | 6.53 upbm affinity estimate (log intensity, higher = more binding, comparable within an allelic series) | 6.53 upbm affinity estimate (log intensity, higher = more binding, comparable within an allelic series) | 6.63 upbm affinity estimate (log intensity, higher = more binding, comparable within an allelic series) |
| AAGTTCCC | 6.43 upbm affinity estimate (log intensity, higher = more binding, comparable within an allelic series) | 6.39 upbm affinity estimate (log intensity, higher = more binding, comparable within an allelic series) | 6.56 upbm affinity estimate (log intensity, higher = more binding, comparable within an allelic series) | 6.49 upbm affinity estimate (log intensity, higher = more binding, comparable within an allelic series) | 6.65 upbm affinity estimate (log intensity, higher = more binding, comparable within an allelic series) |
| AGCCTCGC | 6.43 upbm affinity estimate (log intensity, higher = more binding, comparable within an allelic series) | 6.5 upbm affinity estimate (log intensity, higher = more binding, comparable within an allelic series) | 6.45 upbm affinity estimate (log intensity, higher = more binding, comparable within an allelic series) | 6.49 upbm affinity estimate (log intensity, higher = more binding, comparable within an allelic series) | 6.46 upbm affinity estimate (log intensity, higher = more binding, comparable within an allelic series) |
| AATACATA | 7.62 upbm affinity estimate (log intensity, higher = more binding, comparable within an allelic series) | 7.7 upbm affinity estimate (log intensity, higher = more binding, comparable within an allelic series) | 7.3 upbm affinity estimate (log intensity, higher = more binding, comparable within an allelic series) | 7.6 upbm affinity estimate (log intensity, higher = more binding, comparable within an allelic series) | 7.4 upbm affinity estimate (log intensity, higher = more binding, comparable within an allelic series) |
| CCACTGCG | 6.48 upbm affinity estimate (log intensity, higher = more binding, comparable within an allelic series) | 6.49 upbm affinity estimate (log intensity, higher = more binding, comparable within an allelic series) | 6.5 upbm affinity estimate (log intensity, higher = more binding, comparable within an allelic series) | 6.5 upbm affinity estimate (log intensity, higher = more binding, comparable within an allelic series) | 6.42 upbm affinity estimate (log intensity, higher = more binding, comparable within an allelic series) |

Source: PMC11006913
